GCN5L2 inh = inhibitors of human GCN5L2 histone acetyltransferase; Q92830; GCN5L2 HAT assay, ThioGlo1 CoA-SH fluorescence; Potency, µM (doses to about 58.9 µM), hits mostly inhibitors; 390,000 tested, 0.21% active; AID 504327
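Titration-based screen in which CoA formation is detected via maleimide probe ThioGlo1 (50uM) turning fluorescent on thiol reaction; substrates H3(1-25) 75uM and acetyl-CoA 70uM, GCN5L2 20nM, 20 min incubation at room temperature.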
PLK1 PBD inh = inhibitors of human PLK1 polo-box domain binding | P53350 | Plk1 PBD binding of FITC phosphopeptide, fluorescence polarization | Potency, µM, usual class: inhibitors | 360,000 tested, 2.8% active | AID 720504; further: series mostly up to about 57 µM; nearly all actives have a fitted effect of over 65% in size
BAZ2B inh = blocks human BAZ2B; Q9UIF8; AID 504333; 360,000 tested, 4.4% active; Potency, µM (doses to about 114 µM), hits mostly inhibitors; AlphaScreen BAZ2B-H3K14Ac peptide displacement; further: nearly all actives have a fitted effect of over 60% in size
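Protein-peptide AlphaScreen: BAZ2B 50 nM, b-H3K14Ac 50 nM, 1x PBS pH 7.4 + 0.01% Tween-20. Preincubation 30 min RT; cpd 30 min RT (top 110 uM); beads 20 min RT, light-protected.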
PI5P4K alpha inh = blocks human PI5P4K alpha kinase activity | P48426 | PI5P4Kalpha enzyme, ADP-Glo luminescence, 60 min; active compounds read low | max response, % | 330,000 tested, 1.2% active | AID 652105; active means max response of -50% or lower; inconclusive means between -30% and -50%; inactive means -30% or higher; further: value at the top dose of about 77 µM
Target sequence (P48426 whole entry, looked up): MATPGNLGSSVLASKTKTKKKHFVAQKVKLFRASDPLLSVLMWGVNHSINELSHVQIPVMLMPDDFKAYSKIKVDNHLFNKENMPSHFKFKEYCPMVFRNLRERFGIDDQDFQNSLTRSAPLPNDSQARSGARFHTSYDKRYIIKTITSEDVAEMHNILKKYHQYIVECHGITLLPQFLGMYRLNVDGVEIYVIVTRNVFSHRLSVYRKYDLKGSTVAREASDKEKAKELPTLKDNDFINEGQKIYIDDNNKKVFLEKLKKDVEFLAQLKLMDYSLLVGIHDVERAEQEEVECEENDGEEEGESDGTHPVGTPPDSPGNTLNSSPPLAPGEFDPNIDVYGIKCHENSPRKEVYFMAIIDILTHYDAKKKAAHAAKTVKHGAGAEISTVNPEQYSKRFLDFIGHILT
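Controls without substrate or without enzyme flank wells where PI5P4Kalpha converts substrate using 5 microM ATP (final). Incubation lasts 60 minutes at room temperature; ADP formed is read by ADP-Glo luminescence.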
HP1b chromo inh = HP1-beta chromodomain-methylated histone interaction inhibition; Potency, µM (titrated, usually from 114 µM), usual class: inhibitors; P83916; AlphaScreen HP1-beta / biotin-H3K9me3 peptide binding; 390,000 tested, 0.56% active; further: nearly all actives have a fitted effect of over 70% in size
Target sequence (P83916 whole entry, looked up): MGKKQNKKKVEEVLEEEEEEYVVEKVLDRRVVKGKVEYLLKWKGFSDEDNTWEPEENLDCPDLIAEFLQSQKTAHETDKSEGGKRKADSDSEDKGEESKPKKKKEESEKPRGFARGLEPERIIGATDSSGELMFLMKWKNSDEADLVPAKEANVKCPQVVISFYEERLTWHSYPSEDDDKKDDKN
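AlphaScreen: HP1-beta (50 nM) preformed 30 min with biotin-H3(1-18)K9me3 peptide (50 nM) in PBS pH 7.4, 0.01% Tween-20. Compound added for 30 min at RT, then streptavidin donor/nickel chelate acceptor beads (10 ug/mL) for 30 min.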
JMJD2A Tudor = blocks the human JMJD2A Tudor domain; O75164; AlphaScreen JMJD2A-Tudor / H3K4me3 peptide binding; Potency, µM (titrated, usually from 114 µM), actives largely listed as inhibitors; 390,000 tested, 4.4% active; further: nearly all actives have a fitted effect of over 50% in size
Numbers stand for hits; – = inactive; ? = inconclusive; · = no result given; [ ] = dose if it differs, or a comment. Hits are enriched below; roughly 7% of the tested compounds scored in any of these assays. Unless noted, the call rests on the fitted dose curve; in most records, active means well fitted curve in the direction sought with a large enough effect; inconclusive means small, poorly fitted or top-dose-only effect, or another doubt; inactive means no such curve, though single readings can be large; an effect the other way counts as inactive or inconclusive.

SMILES	GCN5L2 inh	PLK1 PBD inh	BAZ2B inh	PI5P4K alpha inh	HP1b chromo inh	JMJD2A Tudor
C=CCn1c(SCC(=O)Nc2ccc(N(C)C)cc2)nnc1-c1cccc(C)c1	–	–	45µM	–	–	50µM
O=C(CSc1ccccc1C(=O)O)NC12CC3CC(CC(C3)C1)C2	–	30µM	–	–	–	?
COc1cccc(C2C(C(=O)Nc3ccccc3)=C(C)N=c3s/c(=C/c4ccc(OCC(=O)O)cc4)c(=O)n32)c1 (stereo not drawn)	–	–	–	?	–	–
Cc1ccc(S(=O)(=O)N(C)C)cc1NC(=O)C(C)OC(=O)CC1CC2CCC1C2 (stereo not drawn)	·	–	·	–	·	·
Cc1c(P(=S)(c2ccccc2)c2ccccc2)[n+]2ccccc2n1CC(=O)c1ccccc1	·	·	·	·	·	–
CCCOc1ccc(C2=NC(c3ccc(F)cc3)=Nc3ccc(OC)cc3N2)cc1	–	·	10µM	·	–	?
Cn1cc(C(=O)NCCc2ccccc2)c(=O)c2cc(S(=O)(=O)N3CCCCC3)ccc21	–	·	·	·	–	–
Nc1nonc1-n1nnc(C(=O)N/N=C/c2cccc(Cl)c2)c1CN1CCCC1	·	30µM	·	–	–	?
O=C(NC1CCCCC1)C1CC(=O)N(c2ccccc2)C1 (stereo not drawn)	–	–	–	–	–	–
Cc1ccc(-c2csc3n[nH]c(=S)n23)cc1	25µM	–	28µM	-95	?	1.1µM
NNC(=O)c1cn2ccccc2n1	–	–	17.8µM	–	–	20µM
O=c1[nH]c(-c2ccncc2)nc2ccccc12	–	5.3µM	–	?	?	?
COc1ccc(-c2noc(CC(=O)N(C)c3ccccc3F)n2)cc1	–	·	–	·	–	–
Cc1ccc(S(=O)(=O)NCC(c2ccco2)N2CCc3ccccc32)cc1 (stereo not drawn)	–	–	?	–	–	?
COc1ccc(/C=C2\C(=O)NC(=S)N2C(=O)c2ccc(F)cc2)cc1	–	–	56µM	-63	–	?
CCc1ccccc1NC(=O)C1CCN(C2=NS(=O)(=O)C(c3ccc(C)c(C)c3)=C2C)CC1	–	·	?	·	–	–
Nc1cc(S(=O)(=O)O)cc([N+](=O)[O-])c1O	–	?	?	–	35.5µM	35.5µM
Cc1cc(O)c(S(=O)(=O)c2ccccc2)c(C)c1NS(=O)(=O)c1ccccc1	–	–	–	–	–	–
Cc1cc(N2C(=O)C(O)=C(C(=O)c3ccco3)C2c2cccc(O)c2)no1 (stereo not drawn)	–	?	?	–	–	–
CCC(C)CCCCCCCCCCC(=O)O (stereo not drawn)	·	21µM	·	–	–	50µM
Cn1ncc2c(NCc3ccc(Cl)cc3)ncnc21	–	·	–	·	–	–
COc1cc(-c2nn3c(COc4ccccc4)nnc3s2)cc(OC)c1OC	–	26.7µM	–	–	?	–
Cc1ccc(OCC(=O)Nc2ccc3nc(SCC(=O)N4CCCC4)sc3c2)cc1	–	·	?	·	–	–
COc1ccc(NC(=O)CCN2CCN(CCO)CC2)c(OC)c1	–	·	–	·	–	–
COc1ccccc1OCCNC(=O)c1c(-c2ccccc2Cl)noc1C	–	–	–	–	–	–
SMILES	GCN5L2 inh	PLK1 PBD inh	BAZ2B inh	PI5P4K alpha inh	HP1b chromo inh	JMJD2A Tudor
CCCC1(C(=O)OC)NC(c2ccc(OC)cc2OC)C2C(=O)N(c3cccc(C(C)=O)c3)C(=O)C21 (stereo not drawn)	–	–	–	–	–	–
Brc1ccc(CN2CCCCCC2)cc1	·	–	·	–	?	28µM
Cc1nc(N2CCCC2)ncc1C(=O)N1CCN(c2ccc(Cl)cc2)CC1	–	·	79µM	·	–	–
COc1ccc(Cn2c(=O)[nH]c3cc(C(=O)NCCCN4CCCCC4)ccc3c2=O)cc1	–	–	–	–	–	–
O=[N+]([O-])c1ccc(CN2CCN(c3ccc([N+](=O)[O-])cc3)CC2)cc1	–	–	25µM	–	50µM	3.2µM
O=S(=O)(c1ccc2c(c1)CCCC2)N1CCN(c2nc(-c3ccccc3)nc3ccccc23)CC1	·	·	·	·	–	–
O=C(C1CC1)N(CCN(Cc1ccccc1)C(=O)C1CC1)Cc1ccccc1	–	27µM	–	–	–	–[11.4 µM]
O=C(NCSc1ccccc1)c1ccccc1	–	24µM	–	–	–	–
O=C(Oc1cccc2cccnc12)c1ccc(N2C(=O)C3C4CCC(C4)C3C2=O)cc1 (stereo not drawn)	–	–	50µM	–	–	?
COc1cc(OC)c(OC)cc1/C=N/n1c(COc2ccccc2)n[nH]c1=S	–	27µM	–	–	?	18µM
COc1ccc(OC)c(-n2c(=S)[nH]c3c(sc(=S)n3-c3ccccc3C)c2=O)c1	–	?	?	–	–	89µM
CCCCCC(=O)Nc1nc(C)c(-c2csc(Nc3cc(OC)ccc3OC)n2)s1	–	–	28.2µM	–	?	50.1µM
Cc1ccc(-n2c(Cc3cccn3C)nnc2SCC(=O)Nc2ccc3c(c2)OCO3)cc1	–	–	44.7µM	·	?	44.7µM
Cc1ccccc1OCC(=O)Nc1nnc(SCc2cc(=O)n3cccc(C)c3n2)s1	–	·	–	·	–	–
O=C(N/N=C/c1cccc([N+](=O)[O-])c1)c1cccc(Br)c1	–	30µM	–	–	–	–
Cc1ccc2nc(-c3ccc(C#N)cc3)c(Cc3cccc(Cl)c3)n2c1	·	–	·	–	·	·
CCn1c(SCC(=O)c2ccc(O)c(O)c2)nnc1-c1ccccc1OC	–	–	79.4µM	–	?	28.2µM
CC(C)Oc1ccccc1OCCN(C)C	–	–	45µM	–	?	32µM
CCN(c1ccccc1)S(=O)(=O)c1ccc(Cl)c(NC(=O)CN2CCCCCC2)c1	–	–	50µM	–	22µM	0.71µM
Nc1nc(N)nc(-c2ccccn2)n1	?	–	20µM	–	–	50.1µM
COC(=O)c1ccc(-n2c(CCC(=O)O)ccc2-c2ccc(C)cc2)cc1	–	–	44.7µM	–	–	?
CCOC(=O)CSc1nc2cc3c(cc2c(=O)n1CCCCCC(=O)NCc1ccc2c(c1)OCO2)OCO3	–	·	–	·	–	–
CCOc1ccc(CNC(=O)c2cccn2-c2nnc(N3CCCCC3)s2)cc1OC	–	·	?	·	–	–

From PubChem
